Each structure is given as a SMILES string. The whole screen tested about 69,000 compounds, of which about 8,600 (12%) showed an effect of 50% or more. Only a selection was taken, and strong results are over-represented in it overall.

The assay relates to Plasmodium berghei. The experiment in a line: Screen against P. berghei liver stage (PbLuc), transformed with Luciferase, at 10uM. It counts as functional, HepG2. The note with it: tested at 10 uM.
As for `CCN(CC)CC(=O)N1CCN(c2nc(C)cc(OC)n2)CC1`, the INHIBITION turned out to be 2.54%.
The same measure for `COC(=O)c1ccc(N(C(=O)c2cccnc2C)C(C)C)c(C)c1`: -4.63%; for `Cc1cc2c(N3CCCC(OCc4cccnc4)C3)ncnc2s1` (centres undefined): 85.2%; for `COc1ccc(NC(=O)c2cnc(C3CCN(C(C)=O)C3)nc2C)cc1` (centres undefined): 25.55%.
As for `O=C(c1cccs1)N1CC[C@H]2C[C@@H](c3nnc(C4CC4)o3)O[C@@H]2C1`, the INHIBITION was 26.7%.
In the case of `COc1ccccc1NC(=O)N1CCCC1c1ccco1` (centres undefined), the INHIBITION was 1.45%.
As for `Cc1ncsc1-c1nnc(C2CCN(Cc3cccc(F)c3F)CC2)o1`, the figure is 54.5%; as for `Cc1csc(N2CCCN(C(=O)CCNc3ncccn3)CC2)n1`, 7.12%; as for `N#CCSCCCN1CCN(C(=O)c2ccccc2F)CC1`, 69.7%.
As for `Cc1nsc(C(=O)NCCc2ccc(F)cc2)n1`, the figure is -10.6%.
The same measure for `Cc1noc(CN(C)C(=O)c2n[nH]c(N)c2-c2ccccc2)n1`: 1.98%.
In the case of `CCCc1n[nH]c(C2CN(C(=O)c3ccc[nH]3)CCO2)n1` (centres undefined), the INHIBITION was 27.8%.
As for `CN(CC(=O)N1CCC(Oc2ccc(C(F)(F)F)cn2)CC1)S(C)(=O)=O`, the INHIBITION stood at -20.5%.
For the compound `COc1cc(CNCc2ccnc(N3CCCCC3)c2)cc(OC)c1`, the INHIBITION was 80.9%.
Turning to `O=C(NC1CC1)[C@@H]1CCO[C@@H]2CCN(C3CCOCC3)C[C@@H]21`, the INHIBITION stood at 26.8%.
The same measure for `N#CC1(NC(=O)c2ccc(F)c(Br)c2)CCSC1` (centres undefined): 51.8%.
Take `COc1cc(C2CC(=O)Nc3c2c(=O)[nH]n3C2CCCC2)ccc1O` (centres undefined): the INHIBITION is listed as 27.4%.
The same measure for `CCN(C)S(=O)(=O)NCC(C)(O)c1ccsc1` (centres undefined): 31.7%.
The same measure for `CC(Cn1ccnc1)NC(=O)NCCc1ccccn1` (centres undefined): 46.5%.
The same measure for `CN(C)C1CCN(C(=O)c2ccnn2-c2ccc3ccccn23)CC1`: 4.98%; for `Cc1cc(C)c(C(=O)N(C)CCN(C)C(=O)OC(C)(C)C)[nH]1`: 11.4%.
Regarding `COC(=O)c1ccc(C)c(N2CCNC2=O)c1`, the INHIBITION turned out to be 34%.
The same measure for `CCc1nnc(CN(C)C(=O)CN2CC(c3ccccc3)CC2=O)o1` (centres undefined): 62.4%; for `CCC(C)c1ccc(NC(=O)C2CCN(C(=O)COC)CC2)cc1` (centres undefined): 16.6%; for `Cc1cnc(NC(=O)c2csc(NCC(C)C)n2)s1`: 83.8%.
As for `COc1ccc(OC)c(CN2CCCCCC2c2cccs2)c1` (centres undefined), the figure is 50.5%.
Take `CC(C)N(Cc1ccccn1)C(=O)CCC(=O)c1ccc(F)cc1F`: the INHIBITION worked out at 36.9%.
Regarding `Cc1cnc2c(S(=O)(=O)NC3CCS(=O)(=O)C3)cccc2c1` (centres undefined), the INHIBITION worked out at 10%.
Regarding `CN(C)C(=O)N1CC[C@@H](O)[C@@H]1Cc1cnn(C)c1`, the INHIBITION was 19.5%.
The same measure for `CC(C)CC(=O)NCC(O)c1c(F)cccc1F` (centres undefined): 21.8%; for `Cc1nc2c(c(NCCc3nc4c(s3)CCCC4)n1)CCNCC2`: 25.8%; for `COc1ccc(-c2nnc(SC(C)C(=O)NCC(C)C)[nH]2)c(OC)c1` (centres undefined): 64%.
Take `Cc1ccc(CN(CCN(C)C)Cc2nc3ccccc3[nH]2)s1`: the INHIBITION is reported as 36.5%.
On to `Cc1cc(C)n(CC2CCCN2CCC(=O)Nc2cc(C)on2)n1` (centres undefined), for which the INHIBITION amounted to 11.4%.
On to `C=C(C)COc1ccccc1CN1CCC(NC(C)=O)CC1`, for which the INHIBITION was 19.4%.
As for `Cc1ccc(C)c(OCCC(=O)N2CCCN(CC(N)=O)CC2)c1`, the figure is -79.3%; as for `Cc1cnn(CC2CN(CCCc3nc4ccccc4o3)CCO2)c1` (centres undefined), -12.1%; as for `CC(C)C(Nc1nc(C(F)(F)F)nc2ccccc12)C(=O)O` (centres undefined), 22.3%.
Regarding `Cc1cc(NC(=O)CCN2CCCCC2Cn2cncn2)no1` (centres undefined), the INHIBITION is 16.9%.
The same measure for `CCC1CN(c2nnc(C)c(C)c2C#N)CCO1` (centres undefined): 17.8%; for `Cc1cccc2c1ccn2CC(=O)NC[C@@H]1CCCN2CCCC[C@H]12`: 51.9%.
As for `Cc1noc(CCCC(=O)N(CCC(=O)O)Cc2ccc(F)c(F)c2)n1`, the figure is -13%.
The same measure for `O=C1NC2(CCN(Cc3cccnc3)CC2)CC1c1ccncc1` (centres undefined): 49.5%; for `COc1cccc(CCC(=O)N2CCC[C@@H](N)[C@@H]2c2ccccc2F)c1`: 14.4%; for `Cc1ccc(NC(=O)CNC(C)CN2CCCCC2)c(F)c1` (centres undefined): 63.8%.
As for `c1cnc(NCc2nnn3c2CN(CC2CC2)CCC3)nc1`, the INHIBITION is on record as 10.6%.
Regarding `Cc1nn(C)cc1-c1cc(-c2cn(C)nc2C)n(CC(=O)NC2CC2)n1`, the INHIBITION came out at 15.2%.
On to `Cc1nc(CN2CCN(C(=O)CCc3ccco3)CC2)cs1`, for which the INHIBITION was 42.9%.
As for `Cc1cnn(CC(C)NCc2csc(-c3cnn(C)c3)n2)c1` (centres undefined), the figure is 47.1%; as for `Cc1csc2ncc(-c3ccnc(NC4CCOCC4)n3)c(=O)n12`, -9.27%.
As for `Cc1[nH]c2ccccc2c1-c1ccnc(NCCN2CCCCC2)n1`, the figure is 61.9%; as for `Cc1nc(COCc2cnc3n2CCN(CC2CCC2)C3C)cs1` (centres undefined), 50.2%.
The same measure for `Nc1cc2c(nn1)CCN(C(=O)Cc1ccc3c(c1)CCO3)C2`: 5.42%; for `COC(=O)CC(NC(=O)c1ccc(OC)cc1OC)c1cccs1` (centres undefined): 7.08%; for `Cc1ccccc1-n1cc(-c2ccnc(N3CCCC(O)C3)n2)cn1` (centres undefined): 3.06%.
Turning to `COc1cc(N2C[C@H]3CN(CCN4CCCC4)C(=O)[C@H]3C2)ncn1`, the INHIBITION is 17.2%.
The same measure for `CC(C)NC(=O)N1CCCn2cnc(CN3CCCC3=O)c2C1`: -12.2%.
The same measure for `COC(=O)c1ccc(OC)c(CN2CCN(CC(C)C)C(=O)C2C)c1` (centres undefined): -14.1%.
As for `Cc1noc(-c2ccnc(N3CCC(CN4CCOCC4)CC3)c2)n1`, the INHIBITION is 69.4%.
The same measure for `CC(C(N)=O)N(C)Cc1ccccc1C(F)(F)F` (centres undefined): 56.8%.
Consider `Cn1ccc(C(=O)Nc2nccn2Cc2ccccc2Cl)cc1=O`, for which the INHIBITION was 9.91%.
For the compound `c1cnc(-c2noc(C3CN(Cc4ccc5c(c4)CCO5)C3)n2)nc1`, the INHIBITION was determined as 27.5%.
As to `CNCC[C@H]1CC(C)(C)Oc2ccc(OCC3CC3)cc21`, the INHIBITION worked out at 42.6%.
With `c1ncn(Cc2cn3c(n2)CN(CC2CCCCC2)CC3)n1`, the INHIBITION is given as -10.3%.
For the compound `CC(C)[C@@H]1CN(c2ccc(C(F)(F)F)cn2)C[C@H]1NS(C)(=O)=O`, the INHIBITION is listed as 26.4%.
The same measure for `CC(=O)N1CC(C)CN(C(=O)c2cccnc2C)c2ccccc21` (centres undefined): -9.8%; for `O=C(NCc1cc(-c2ccccc2)no1)NC1CCCCNC1=O` (centres undefined): -24.8%.
As for `Cn1cc(N2CC3(COCCN(Cc4ccccn4)C3)OCC2=O)cn1` (centres undefined), the figure is -8.54%; as for `CN(CCc1ccccn1)C(=O)CCC1CCCN(c2ccncc2)C1` (centres undefined), 26.8%.
The same measure for `CC(C)N1[C@H](CN2CCCC2)C[C@@H]2CN(C(=O)c3ccoc3)CC[C@@H]21`: 15.9%.
`CCOc1ccc(Cl)c(C(=O)N2CCN(c3cnccn3)CC2)n1`: the INHIBITION amounted to 52.7%.
For `C=C1C(C)(C)[C@@H]2CC[C@]1(C(=O)N1CCC(Cn3cc(CO)nn3)CC1)C2`, the INHIBITION was determined as 45.6%.
As for `O=C(NCc1cccnc1)[C@@H]1CC[C@@H]2[C@@H](CCN2c2ncc(F)cn2)O1`, the figure is 73%.
In the case of `O=C(NC1CC1)N1CCN(c2cnccn2)CC1`, the INHIBITION came out at -11.4%.
For `Cc1cc2ncn(C(=O)N3CCCCC3)c2cc1C`, the INHIBITION is listed as -16%.
As for `CC(=O)N1CCN(C(=O)c2sc(-c3ccccc3F)nc2C)CC1`, the INHIBITION was -10.8%.
For `CN(CCOc1cccc(CNC(=O)C2CC2)c1)C1CCOCC1`, the INHIBITION was 29.2%.
Regarding `COc1ccc(-c2ccnc(C3CCNCC3)c2)cc1`, the INHIBITION amounted to 29.2%.
In the case of `c1cn(-c2nccnc2C2CCCN(C3CCOCC3)C2)cn1` (centres undefined), the INHIBITION is 18.805%.
As for `COCC(=O)N1CCC2(COCc3cnc(-c4ccccc4)nc32)C1` (centres undefined), the figure is -22.4%; as for `N#Cc1c(Cl)nsc1NCc1ccc(N2CCCC(C(N)=O)C2)cc1` (centres undefined), 26.6%; as for `CC(C)CNC(=O)Nc1cccc(OCC#N)c1`, -8.4%.
The same measure for `O=C(Cc1ccc(Cl)cc1)N[C@@H]1CCC[C@@H](O)[C@@H]1O`: 14.21%.
Take `COc1cc(C(=O)NS(=O)(=O)c2cncc(Br)c2)cc(Cl)c1OC`: the INHIBITION is recorded as 5.23%.
For the compound `Cc1cc(SCC(=O)O)nc2nn(CC(F)F)c(C)c12`, the INHIBITION turned out to be 96%.
For the compound `CN1CCN(C)C2(CCN(C(=O)CC(F)(F)F)CC2)C1=O`, the INHIBITION was 27.5%.
`CC(NC(=O)N1CCCN(Cc2cccs2)CC1)c1cccnc1` (centres undefined): the INHIBITION stood at 6.92%.
Take `CCOCC1CN(Cc2ccco2)Cc2nccn2C1` (centres undefined): the INHIBITION is 10.7%.
`Cc1ccc2c(c1)Oc1ncccc1C(=O)N2`: the INHIBITION amounted to 48.2%.
As for `CN(C(=O)c1cc(F)ccc1F)[C@@H]1CC[C@@H](O)[C@@H]1O`, the figure is 2.55%.
On to `Cc1nnc(N2CCOC(C)C2)c(C#N)c1C` (centres undefined), for which the INHIBITION is recorded as 7.4%.
Regarding `CCN1CCC(N2CCN(c3cc(-c4nc(C)no4)ccn3)CC2)CC1`, the INHIBITION is recorded as 33.8%.
With `CN(C)C(=O)CNC(=O)CCn1ncc2c(Cl)cccc21`, the INHIBITION was determined as -15.8%.
As for `COCC(=O)N1CC[C@H]2C[C@H](c3nc(C)no3)O[C@@H]2C1`, the figure is -41.2%; as for `Cc1cccc(CN2CCCCC2c2n[nH]cc2-c2cc(C)no2)c1` (centres undefined), 31.3%.
For the compound `CC(C(=O)Nc1ccc(Cl)cn1)n1ccc(C(F)(F)F)n1` (centres undefined), the INHIBITION was 42.4%.
As for `CSc1nccc(N2CCC(NCc3nc(C)cc(C)n3)CC2)n1`, the figure is 8.7%; as for `Cc1cccc(Nc2cc(C)nc(C3CCN(C(C)C)C3)n2)n1` (centres undefined), 60.9%; as for `CC(=O)Nc1nccn1Cc1ccccc1Cl`, 50.5%.
Take `COCCCC1CCCCN1C(=O)c1ccc(SCCO)cc1` (centres undefined): the INHIBITION came to 52.6%.
As for `CCCNC(=O)C1CCN(CC(O)c2ccc(C(F)(F)F)cc2)CC1` (centres undefined), the INHIBITION was found to be 51.6%.
As for `CN(C)C1CCN(c2cc(-c3ccccc3)nc3ccnn23)C1` (centres undefined), the figure is 74.9%; as for `Cc1cccc2c1OCCC2NCc1c(C(C)C)nn(C)c1N(C)C` (centres undefined), -41.2%.
With `Cc1cc(C(=O)N2CCc3c(CN(C)C)nn(C)c3C2)[nH]n1`, the INHIBITION is reported as 13.7%.
`COCCCNC(=O)Cc1cc(-c2ccc3c(c2)OCO3)on1`: the INHIBITION turned out to be 65.7%.
The same measure for `COC(=O)c1ccc(CN[C@@H]2COC[C@H]2Cc2cc(C)no2)cc1`: 0.301%.
As for `Cc1ccc(N2CCC3(CCN(C(=O)c4ccccn4)CC3)CC2)nn1`, the figure is 0.72%.
For `Cc1n[nH]c2c1C(c1ccc(F)cc1)SCC(=O)N2` (centres undefined), the INHIBITION is reported as 23.5%.
As for `CCS(=O)(=O)N1C[C@@H]2CN(Cc3cnn(C)c3)CCO[C@@H]2C1`, the figure is -13%.
